PubChem BioAssay (NCATS)
Inconclusive results are not listed. The source made the active and inactive calls. Unless noted, calls follow the shape of the dose curve; as a rule, active = well fitted curve in the direction sought with a large enough effect; inconclusive = small, poorly fitted or top-dose-only effect, or another doubt; inactive = no such curve, though single readings can be large; an effect the other way counts as inactive or inconclusive.

Legend:
[1] = Primary qHTS for inhibitors of nuclear receptor binding SET domain protein 2 (NSD2) in an isogenic RCH-ACV NSD2 p.E1099K mutant (9B) (AID 1645876); details: RCH-ACV NSD2 E1099K (9B) viability, CellTiter-Glo, 72 h; series mostly up to 44.9 µM; also: nearly all actives have a fitted effect of over 70% in size; also: potency is read from the fitted curve at half-maximal effect
[2] = Primary qHTS for inhibitors of nuclear receptor binding SET domain protein 2 (NSD2) in an RCH-ACV wild type WT cells (2C) (AID 1645877); details: RCH-ACV (leukaemia line) NSD2 WT (2C) viability, CellTiter-Glo, 72 h; series mostly up to 44.9 µM; also: nearly all actives have a fitted effect of over 70% in size; also: potency is read from the fitted curve at half-maximal effect
[3] = molecular target: Catechol O-methyltransferase (Homo sapiens) (UniProt P21964); test: Confirmatory Screen for Target Class Profiling of Small Molecule Inhibitors of Methyltransferases (AID 1745852; calls by dose curve; as to activity change, negative = inhibition: % is scaled to controls: 0 for no effect and ±100 for the full control effect); details: MTase-Glo luminescence, SAH detection, recombinant enzyme; measured here: COMT max response; stronger effect = lower value
Catechol O-methyltransferase (Homo sapiens), sequence (P21964 whole entry, looked up): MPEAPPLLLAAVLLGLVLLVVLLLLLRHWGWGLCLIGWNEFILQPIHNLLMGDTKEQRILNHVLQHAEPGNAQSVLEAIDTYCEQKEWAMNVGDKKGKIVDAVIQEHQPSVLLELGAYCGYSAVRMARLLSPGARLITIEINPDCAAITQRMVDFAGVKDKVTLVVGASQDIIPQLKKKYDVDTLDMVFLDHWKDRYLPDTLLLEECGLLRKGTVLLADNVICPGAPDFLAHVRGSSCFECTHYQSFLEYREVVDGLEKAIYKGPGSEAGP

[4] = molecular target: Guanidinoacetate N-methyltransferase (Homo sapiens) (UniProt Q14353); test: as above; details: MTase-Glo luminescence, SAH detection, recombinant enzyme; activity change, negative = inhibition: at 57.3 µM (top of the series) unless noted; series mostly up to 57.3 µM
[5] = molecular target: Nicotinamide N-methyltransferase (Homo sapiens) (UniProt P40261); test: as above; details: MTase-Glo luminescence, SAH detection, recombinant enzyme; measured here: NNMT max response; stronger effect = lower value
Nicotinamide N-methyltransferase (Homo sapiens), sequence (P40261 whole entry, looked up): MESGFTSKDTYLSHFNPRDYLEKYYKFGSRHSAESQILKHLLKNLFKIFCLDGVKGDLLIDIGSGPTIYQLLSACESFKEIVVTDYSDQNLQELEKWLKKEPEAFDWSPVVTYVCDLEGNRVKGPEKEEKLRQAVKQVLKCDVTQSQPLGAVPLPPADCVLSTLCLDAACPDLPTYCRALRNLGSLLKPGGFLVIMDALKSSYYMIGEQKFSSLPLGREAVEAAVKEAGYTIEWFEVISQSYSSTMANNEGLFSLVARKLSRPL

[6] = molecular target: Phenylethanolamine N-methyltransferase (Homo sapiens) (UniProt P11086); test: as above; details: MTase-Glo luminescence, SAH detection, recombinant enzyme; measured here: PNMT max response; stronger effect = lower value
Phenylethanolamine N-methyltransferase (Homo sapiens), sequence (P11086 whole entry, looked up): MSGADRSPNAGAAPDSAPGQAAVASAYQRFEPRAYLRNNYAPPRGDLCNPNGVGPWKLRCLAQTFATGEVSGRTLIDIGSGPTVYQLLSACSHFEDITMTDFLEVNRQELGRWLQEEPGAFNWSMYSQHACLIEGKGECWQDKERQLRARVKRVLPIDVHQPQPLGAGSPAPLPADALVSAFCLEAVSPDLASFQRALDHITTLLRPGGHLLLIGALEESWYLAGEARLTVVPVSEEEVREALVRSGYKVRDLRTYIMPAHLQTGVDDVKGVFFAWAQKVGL

[7] = molecular target: Rap guanine nucleotide exchange factor 3 (Homo sapiens) (UniProt O95398); test: Confirmatory qHTS for agonist of cAMP-regulated guanine nucleotide exchange factor 3 (EPAC1) (AID 1645881); details: EPAC1 Rap1B BODIPY-GDP exchange fluorescence, 100% = cAMP control response; series mostly up to 154 µM;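 also: EPAC1 catalysed release of BODIPY-GDP from Rap1B seen as fluorescence loss; nearly all actives have a fitted effect of over 75% in size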
Rap guanine nucleotide exchange factor 3 (Homo sapiens), sequence (O95398 whole entry, looked up): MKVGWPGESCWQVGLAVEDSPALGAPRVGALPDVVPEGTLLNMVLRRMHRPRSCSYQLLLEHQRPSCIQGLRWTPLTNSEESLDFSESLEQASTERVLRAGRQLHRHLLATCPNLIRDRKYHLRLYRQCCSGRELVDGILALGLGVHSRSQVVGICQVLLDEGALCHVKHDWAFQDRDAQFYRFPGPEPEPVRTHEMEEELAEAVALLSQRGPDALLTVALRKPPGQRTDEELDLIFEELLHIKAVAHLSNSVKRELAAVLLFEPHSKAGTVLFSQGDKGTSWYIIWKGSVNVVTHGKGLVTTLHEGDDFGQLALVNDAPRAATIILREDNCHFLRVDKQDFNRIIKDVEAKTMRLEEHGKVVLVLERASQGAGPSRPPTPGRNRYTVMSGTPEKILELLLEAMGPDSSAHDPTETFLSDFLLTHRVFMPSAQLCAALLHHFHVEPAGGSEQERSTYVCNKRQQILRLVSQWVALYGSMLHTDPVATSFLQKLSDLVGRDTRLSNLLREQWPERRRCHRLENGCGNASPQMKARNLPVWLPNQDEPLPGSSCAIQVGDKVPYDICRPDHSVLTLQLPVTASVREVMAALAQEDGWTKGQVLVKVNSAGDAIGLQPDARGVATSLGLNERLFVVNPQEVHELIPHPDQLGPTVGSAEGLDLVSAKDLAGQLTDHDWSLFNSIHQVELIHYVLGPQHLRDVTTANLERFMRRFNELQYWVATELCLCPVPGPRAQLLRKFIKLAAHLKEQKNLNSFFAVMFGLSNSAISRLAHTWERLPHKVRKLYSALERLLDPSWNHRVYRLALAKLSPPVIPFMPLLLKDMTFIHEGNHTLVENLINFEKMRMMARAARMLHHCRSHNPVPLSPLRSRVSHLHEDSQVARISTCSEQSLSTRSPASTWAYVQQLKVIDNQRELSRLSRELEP

[8] = molecular target: Rap guanine nucleotide exchange factor 4 (Homo sapiens) (UniProt Q8WZA2); test: Confirmatory qHTS for agonist of cAMP-regulated guanine nucleotide exchange factor 4 (EPAC2) (AID 1645884); details: EPAC2 GEF activity, Rap1B-BODIPY-GDP fluorescence, percent relative to cAMP agonist control; series mostly up to 154 µM;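 also: nucleotide exchange releases bodipy-GDP from Rap1 and this lowers its fluorescence; % is scaled to controls: 0 for no effect and ±100 for the full control effect; nearly all actives have a fitted effect of over 65% in size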
Rap guanine nucleotide exchange factor 4 (Homo sapiens), sequence (Q8WZA2 whole entry, looked up): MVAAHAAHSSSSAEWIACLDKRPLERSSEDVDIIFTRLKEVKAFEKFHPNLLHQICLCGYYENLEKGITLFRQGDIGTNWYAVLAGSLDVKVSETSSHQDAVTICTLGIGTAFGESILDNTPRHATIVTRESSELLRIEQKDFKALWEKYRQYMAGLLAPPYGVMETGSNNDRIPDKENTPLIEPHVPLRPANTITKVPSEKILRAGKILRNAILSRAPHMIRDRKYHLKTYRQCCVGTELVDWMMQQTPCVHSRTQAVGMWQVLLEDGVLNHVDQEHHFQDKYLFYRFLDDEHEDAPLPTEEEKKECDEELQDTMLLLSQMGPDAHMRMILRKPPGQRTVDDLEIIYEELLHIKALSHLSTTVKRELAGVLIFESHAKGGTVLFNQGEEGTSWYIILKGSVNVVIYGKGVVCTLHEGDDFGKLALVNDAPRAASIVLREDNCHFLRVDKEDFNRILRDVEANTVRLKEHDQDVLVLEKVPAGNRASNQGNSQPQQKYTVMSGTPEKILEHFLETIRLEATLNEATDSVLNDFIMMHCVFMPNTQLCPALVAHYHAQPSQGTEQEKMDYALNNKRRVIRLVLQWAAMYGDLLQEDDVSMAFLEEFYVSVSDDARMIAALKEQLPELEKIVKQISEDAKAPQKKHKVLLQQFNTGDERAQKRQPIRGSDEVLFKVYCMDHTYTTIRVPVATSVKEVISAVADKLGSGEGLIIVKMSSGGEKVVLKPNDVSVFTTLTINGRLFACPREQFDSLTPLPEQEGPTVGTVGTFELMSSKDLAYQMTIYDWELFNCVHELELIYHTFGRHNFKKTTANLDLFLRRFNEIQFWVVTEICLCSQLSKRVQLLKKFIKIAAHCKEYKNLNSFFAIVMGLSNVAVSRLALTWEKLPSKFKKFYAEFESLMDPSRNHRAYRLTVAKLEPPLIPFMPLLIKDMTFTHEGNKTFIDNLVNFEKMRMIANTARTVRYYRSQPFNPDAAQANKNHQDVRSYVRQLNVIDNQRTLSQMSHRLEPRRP

[9] = molecular target: Rap guanine nucleotide exchange factor 4 (Homo sapiens) (UniProt Q8WZA2); test: Confirmatory qHTS for antagonist of cAMP-regulated guanine nucleotide exchange factor 4 (EPAC2) (AID 1645885); details: EPAC2 Rap1B-BODIPY-GDP exchange fluorescence, biochemical; series mostly up to 114 µM; also: % is scaled to controls: 0 for no effect and ±100 for the full control effect; nearly all actives have a fitted effect of over 25% in size
[10] = molecular target: Rap guanine nucleotide exchange factor 3 (Homo sapiens) (UniProt O95398); test: Counterscreen qHTS for antagonist of cAMP-regulated guanine nucleotide exchange factor 3 (EPAC1) (AID 1645888); details: Rap1B-BODIPY-GDP nucleotide exchange, fluorescence; series mostly up to 154 µM;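 also: fluorescence loss as bound BODIPY-GDP is released from Rap1B; % of control where 0% means no effect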
Procedure, shortened: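 Rap1B–BODIPY-GDP (250 nM) with 50 uM GDP; compounds pin-transferred to 9.74 nM–152 uM final (activator) or from 7.32 nM upwards (inhibitor). Fluorescence Ex/Em 480/540 nm read at 5 and 30 min, then after adding cAMP or buffer, at room temperature.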

C=CC(=O)Nc1ccc(CN2C(=O)N(c3cc(OC)cc(OC)c3)Cc3cnc(Nc4ccc(N5CCN(C)CC5)cc4)nc32)cc1
Potency [1]: 1.46 µM (active)
Potency [2]: 0.817 µM (active)
activity [3]: -18.9%
activity change, negative = inhibition [4]: -0.849%
activity [5]: -1.46%
activity [6]: -2.5%

Cc1[nH]c2ccc(F)cc2c1-c1nc2c3cccnc3c3ncccc3c2[nH]1
Potency [1]: 1.21 µM (active)
Potency [2]: 1.08 µM (active)

CCn1c(-c2nonc2N)nc2c(C#CC(C)(C)O)ncc(OCC3CCCNC3)c21 (stereo unspecified)
Potency [1]: 1.03 µM (active)
Potency [2]: 1.45 µM (active)
activity [3]: -1.89%
activity change, negative = inhibition [4]: 0.279%
activity [5]: -28%
activity [6]: -3.65%

COc1cc2nc(N3CCN(C(=O)c4ccco4)C4CCCCC43)nc(N)c2cc1OC (stereo unspecified)
Potency [1]: 2.3 µM (active)
Potency [2]: 3.65 µM (active)
activity [3]: -2.31%
activity change, negative = inhibition [4]: 0%
activity [5]: -31.3%
activity [6]: 0.0711%

CC(=O)[C@H]1CC[C@H]2[C@@H]3CC=C4C[C@@H](OS(=O)(=O)O)CC[C@]4(C)[C@H]3CC[C@]12C
Potency [1]: inactive
Potency [2]: inactive
outcome [7]: inactive
outcome [8]: inactive
Potency [9]: inactive
outcome [10]: inactive

COC(=O)CC1OC(C)C2=C(O)c3c(O)cccc3C(=O)C23OC13 (stereo unspecified)
Potency [1]: 2.84 µM (active)
Potency [2]: 2.01 µM (active)
activity [3]: -4.94%
activity change, negative = inhibition [4]: -3.96%
activity [5]: -0.835%
activity [6]: -0.505%

CN(C)CCOC(C)(c1ccccc1)c1ccc(Cl)cc1 (stereo unspecified)
Potency [1]: 11.5 µM (active)
Potency [2]: 10.3 µM (active)
activity [3]: -7.63%
activity change, negative = inhibition [4]: -4.69%
activity [5]: -25.2%
activity [6]: -3.91%

CO[C@H]1[C@@H](O)[C@H](O[C@H]2CC[C@@]3(C)C(CCC4C3CC[C@]35COC6(COC(=O)C6)C3CCC45O)C2)O[C@@H](C)[C@@H]1OC1OC(CO)C(OC2OC(CO)C(O)C(O)C2O)C(O)C1O (stereo partly specified)
Potency [1]: 3.88 µM (active)
Potency [2]: 3.88 µM (active)

C=C1C(=O)O[C@H]2C3=C(C)CCC[C@]3(C)C(=O)C[C@@H]12
Potency [1]: 1.83 µM (active)
Potency [2]: 1.29 µM (active)

C=C1C(=O)OC2/C=C(\C)CC/C=C(\C=O)C(OC)C(OC(=O)C(C)CC)C12 (stereo unspecified)
Potency [1]: 7.13 µM (active)
Potency [2]: 2.84 µM (active)
activity [3]: -70.5%
activity change, negative = inhibition [4]: -5.12%
activity [5]: -2.69%
activity [6]: -0.332%

C=C1C(=O)O[C@@H]2/C=C(\CO)CC/C=C(/C=O)C[C@@H](O)[C@@H]12
Potency [1]: 6.49 µM (active)
Potency [2]: 4.09 µM (active)
activity [3]: -63.7%
activity change, negative = inhibition [4]: -8.49%
activity [5]: -2.02%
activity [6]: -2.71%

COc1ccc(CCc2nc3c(C)c(-c4c(C)noc4C)c(C)cc3n2CCN2CCOCC2)cc1
Potency [1]: 18.3 µM (active)
Potency [2]: 18.3 µM (active)
activity [3]: 6.34%
activity change, negative = inhibition [4]: 5.22%
activity [5]: -28%
activity [6]: 1.27%

C=C1C(=O)OC2C=C(C)CC/C=C(\CO)CC(O)C12 (stereo unspecified)
Potency [2]: 20.5 µM (active)

COc1cc2c(c(OC)c1CC=C(C)C)C[C@H](c1ccc(O)c(CC=C(C)C)c1O)CO2
Potency [2]: inactive

CC(C)(O)C1Cc2c(ccc(C(=O)CCc3ccccc3)c2O)O1 (stereo unspecified)
Potency [2]: inactive

C[C@@H]1O[C@@H](O[C@H]2CC[C@@]3(C)C(CC[C@]4(C)C3CC=C3[C@@H]5CC(C)(C)CC[C@]5(C(=O)O[C@@H]5O[C@H](CO)[C@@H](O)[C@H](O)[C@H]5O)CC[C@]34C)[C@]2(C)CO)[C@H](O)[C@H](O[C@@H]2O[C@H](CO)[C@@H](O)[C@H](O)[C@H]2O)[C@H]1O (stereo partly specified)
Potency [2]: 3.46 µM (active)

C=C1C(=O)O[C@H]2CC(=C)[C@H]3CC[C@@](C)(O)[C@@H]3CC12 (stereo partly specified)
Potency [1]: 12.9 µM (active)
activity [3]: -86%
activity change, negative = inhibition [4]: 1.75%
activity [5]: 0%
activity [6]: 3.31%

COc1ccc(NC(=O)C2C[C@H](C)CC[C@H]2C(C)C)cc1 (stereo partly specified)
Potency [2]: inactive

COC1C=C(C)C(O)(CO)C2(C)CCCC(C)(C)C12 (stereo unspecified)
Potency [1]: inactive
activity [3]: -68.4%
activity change, negative = inhibition [4]: -5.83%
activity [5]: -3.75%
activity [6]: -2.37%

C=C1C(=O)O[C@@H]2/C=C(\CO)CC/C=C(/C=O)C[C@H](O)[C@@H]12
Potency [1]: 7.28 µM (active)
Potency [2]: 4.09 µM (active)
activity [3]: -86.9%
activity change, negative = inhibition [4]: -3.06%
activity [5]: 4.28%
activity [6]: 0.589%
